Results on 13 molecules are retold here after PMC12864922, “TDP-43 directly inhibits mRNA accumulation in neurites through modulation of mRNA stability”.

To fix the notation:
B1: ENSMUSG00000058297.485|Spock2 (ssRNA)
RNA: GGGAGUUCUACAGUCCGACGAUCGCUUCGAUAUCCGCAUGCUACUGGAGCUGCCCUACUAAGAGCCUCCUUAGCCCUGGGUGCUGGGAAGGAUGGUGUACGUUGGGGAAGUUUGAGGUUGGAGAGAGUAAAUGUGCCUUGAGAGACCACUCAGAGGUCCCAGGAGGAACGGGGGCGGGGCUUAGCCUGGGAGUUCUGGCAGGAGGCAAAGUUGGUGAGAGUCCUGGGACAUCUUACCCCCAGUGUUCCACAGGAGUCGUGACCACGUGUGAUGGGUGGGCACAGGUCUGCCUUGCUCCAGCCCCUCUUGCGGUCGCACUAGUGUGGAAUUCUCGGGUGUCAAGG
B2: ENSMUSG00000004113.268|Cacna1b (ssRNA)
RNA: GGGAGUUCUACAGUCCGACGAUCGCUUCGAUAUCCGCAUGCUACGUGUUACAAGAAACUGGCAGGAAGGAAAUGGCCCUGGAACAGGCCAGGUGCCUAGAGCUAAGUCAGGCCCCUGGCUUAGCACUAGAAAAAAUAAAACCUCAUGGCUGCUUUGCAAAGGGAAAACCCAUGCUCAGGAAGGUGUUCAGUGUGCACAGAUAGCUGGGAGGCCACGAGAGAAAGGUUGCACACAGACAGGCAGGCACUCCUUGGUGUGGUCUCUCUGUUUUGAAACUUCUGAUGACUUCUUGGUGGCUUGUUGCUCUUGCGGUCGCACUAGUGUGGAAUUCUCGGGUGUCAAGG
B3: ENSMUSG00000029028.187|Lrrc47|67:71 (ssRNA)
RNA: GGGAGUUCUACAGUCCGACGAUCGCUUCGAUAUCCGCAUGCUAGUCAGCGUGUCCCACUAUUCAUGUCCCAUCUCUGUGCAUCCUGACUGCGCACAUCCCAUCUCCGCAACACAACGCAUCUGUACCAGCACACAGCUGCCAUCCCUCGAGCCACAGUGCCUGGUCCUAAGGACCCAGCAGCUGCACAGAGGACUUGGUGGCCCCGUGCCUUGCCAUCUGGCUGAGAAGAGAACCAGACCCUCAGCCUUCCCCCUCGACACCUUCUCGUUGGUGACCUCUGACCUUAAAGGACCAUUUCUACCCUCUUGCGGUCGCACUAGUGUGGAAUUCUCGGGUGUCAAGG
B4: ENSMUSG00000061578.966|Ksr2 (ssRNA)
RNA: GGGAGUUCUACAGUCCGACGAUCGCUUCGAUAUCCGCAUGCUAGCCCUGGAUGUGACUAUAUGUGCUGAGAAGGGAAGGUAGUUUUCCCCCAGAAAGUCCCUUCUAAUAAACAUUGAUGACUUUAGAAUCCAUGACUCAGAAUUUUCCAGAGACCCAAUCCCUCGGGGUCCACUUAGUGAUGGGACCAUACAAGAGUUUAUUUCCAAUUAGAGAAUUGGGUCAACUGGGAAAGGCUUCUUUCCUGGUAACCCUGCUACUGAUACUAUGUUGAAACAGGAAUCGACUCUAACUGCUUUUUGGCCCUCUUGCGGUCGCACUAGUGUGGAAUUCUCGGGUGUCAAGG
B5: ENSMUSG00000031028.668|Tub (ssRNA)
RNA: GGGAGUUCUACAGUCCGACGAUCGCUUCGAUAUCCGCAUGCUAGGCAAAAUUUCUCUAGCUGAGAGCACACUUAGCCAGUUUUCACGCCUAGAACAUAUAUGUCGAUUUGCACAUGAUUGUCUUUUCCUAUUUUGGAGUGGUCAGACAUUUUAUUUUUGUUCAAAAUUAUCUGGAGUUUUAGACAAACUUGCAAAACUGUGCUUUUAUUAAGUGACUUUUUGAAUAAACUUUUUGGUAUUCUGAAGCAAAUGUAUUUAUUUAUUGGUAUGUGCAAUGACAAACUUGGUAUUUUCCCAUAAUGACUCUUGCGGUCGCACUAGUGUGGAAUUCUCGGGUGUCAAGG
B6: ENSMUSG00000061578.140|Ksr2 (ssRNA)
RNA: GGGAGUUCUACAGUCCGACGAUCGCUUCGAUAUCCGCAUGCUAGGCUGUGGCAAGAGAGUUCUGGUGUGUUCUCUCUGUGGGGCUAGCAAUGCCGGGGUUAAGUUCUCCCUCGGUGAUGGAGACGGUCCUGGGUAUGCAUGAUGGGUUACAUGGGUGUGUGUGUGUGUGUAACUGUUUACAAUGGUCUCCCUGCCUCUCACGGGCUGUGUUCCAGGAGAAUGCACAUAGAGAGGUUCUGUGGUCUCUGCUGUCGCCUGGUGCUGAAUCCUGAGUGGUUUCCCCACUGAGGACCCUGUGACCCUCUCUUGCGGUCGCACUAGUGUGGAAUUCUCGGGUGUCAAGG
B7: ENSMUSG00000061578.854|Ksr2|32:36 (ssRNA)
RNA: GGGAGUUCUACAGUCCGACGAUCGCUUCGAUAUCCGCAUGCUAAGAGCAAUACAGGAAAAGGUCAGGGGUGAGAACACACAUUGCCACUUCCUCCAGCUAGGACCUUUGAGCAUCACAUUGUGAAGCCAUCCAGGGACUUGGGGGUUAGGUCAGAGGUAUCAAUACAUCUCCGGAAACAUCGUCACAGAUACCUAGAGGUACUUCAUUGAUCCCUUGAAAAGCAUGUCUUAAUUCUGUUAAGAUGUCAAUCAAGAUUACACAUCUCACUGCUUCACAGGCCAUCAGGGCCCCAUUCUGAGGUCCUCUUGCGGUCGCACUAGUGUGGAAUUCUCGGGUGUCAAGG
B8: ENSMUSG00000090935.379|Synj2bp (ssRNA)
RNA: GGGAGUUCUACAGUCCGACGAUCGCUUCGAUAUCCGCAUGCUAAGAUGCAGGGAUAUUGGUGAGGUGGGAGCUGUCCUGUUUAUGUAACAUCUAAGUUGGUUUUAGAGUACUGAGGAUAGUUGAACCAAGCCUAUUUUUUUUCCACUUUAACAAAAUAAUUUCCUUCUUUUCAGUAAAUUGGCCAGACUAUUAUUUUGACAUAAGAUUAUGAAGAGUUUUCCCGACAGUCUAGCAGUCACUUAACAGAUGUUGAUUGCACAUUAGUUUUGUCAGGACACCUUUAUAAAAAGAGAAAUGCACAUCUCUUGCGGUCGCACUAGUGUGGAAUUCUCGGGUGUCAAGG
B9: ENSMUSG00000061578.1219|Ksr2 (ssRNA)
RNA: GGGAGUUCUACAGUCCGACGAUCGCUUCGAUAUCCGCAUGCUACAGCAUGCUUCACUCUAUGAAUGAGCCGCUGGGAUAUUGACAUGGAGAUGUGUUGAUGGAAAAAGCCUCCACACCCAACAUAACUCUCCAGAGAGAUAUUGAAAGUGAUGGGCAGAGAGUCUGACAAUGACCCAGGGGUCAUUGUGAGUCCUAGGCUGAAUCUGUAAUGGGGUCCAAAGUGCAGGAGAGACUGCAUUCACCUUGUUGGUGGGGUGGGGCUUCUUUCAUUACUUUAAGUAUCUGUAUGGGCUUGAGGCAUGCUCUUGCGGUCGCACUAGUGUGGAAUUCUCGGGUGUCAAGG
B10: ENSMUSG00000090935.669|Synj2bp (ssRNA)
RNA: GGGAGUUCUACAGUCCGACGAUCGCUUCGAUAUCCGCAUGCUAUGGAGUGAGAUGAGUGUGUGCCAGCCAGCAACUCUGUCCUUCUAGGUAACUGGUUCAUGCUGAACCUUGAGAUUCACCACUGUCAGGAGCUCUCUCUCUCUGCUUAGAAUCAUCCAGACAGCGGGCUGGUCAGCCCACAUUAAAUAAGAACAUGUGGGACUAGAAUUCAGUCAACAAUGACAUGUUUCAUCAGGUGGUUAAAAUGUACAGAUUCUGUUGGAAAUGUUCCAUGGUAUUUCAAUAGCCAGAAUGAAGAACUGCUCUUGCGGUCGCACUAGUGUGGAAUUCUCGGGUGUCAAGG
B11: ENSMUSG00000061578.1449|Ksr2 (ssRNA)
RNA: GGGAGUUCUACAGUCCGACGAUCGCUUCGAUAUCCGCAUGCUAGGUAUAUAAAUGGAUGGAUGGGUGAUGGAUGGGUAAAUGAAUGGAUAGGUAUGUGAAUGAAUGGAUGAUGGAUGAAUGGAUGGGUAGGUGGGUAGAUAGGUAUAUGAAUGAAUGGAUGAAUGGAUGGGUGAAUGGAUGGAUAGGUAUGUGAAUAAAUGGAUGGAUGGAUGGAUUGAUUUGUGAAUGAAUGGAUGAAUGGAUGGGUAGGUGGGUGGAUGCAUAGGCAAGUAGAUGAAUGAAUAUGUGGGUAGAAGGGUGAGCUCUUGCGGUCGCACUAGUGUGGAAUUCUCGGGUGUCAAGG
B12: ENSMUSG00000061578.1454|Ksr2 (ssRNA)
RNA: GGGAGUUCUACAGUCCGACGAUCGCUUCGAUAUCCGCAUGCUAGGGUAAAUGAAUGGAUAGGUAUGUGAAUGAAUGGAUGAUGGAUGAAUGGAUGGGUAGGUGGGUAGAUAGGUAUAUGAAUGAAUGGAUGAAUGGAUGGGUGAAUGGAUGGAUAGGUAUGUGAAUAAAUGGAUGGAUGGAUGGAUUGAUUUGUGAAUGAAUGGAUGAAUGGAUGGGUAGGUGGGUGGAUGCAUAGGCAAGUAGAUGAAUGAAUAUGUGGGUAGAAGGGUGAGUGGGUGGAUGAAUGGAUGGAUAGGUUGGUACUCUUGCGGUCGCACUAGUGUGGAAUUCUCGGGUGUCAAGG
B13: ENSMUSG00000061578.1443|Ksr2 (ssRNA)
RNA: GGGAGUUCUACAGUCCGACGAUCGCUUCGAUAUCCGCAUGCUAGCAAGUAGGAUGGAUGGAUGAGUGAGUGGAUAGGUAGGUAUAUAAAUGGAUGGAUGGGUGAUGGAUGGGUAAAUGAAUGGAUAGGUAUGUGAAUGAAUGGAUGAUGGAUGAAUGGAUGGGUAGGUGGGUAGAUAGGUAUAUGAAUGAAUGGAUGAAUGGAUGGGUGAAUGGAUGGAUAGGUAUGUGAAUAAAUGGAUGGAUGGAUGGAUUGAUUUGUGAAUGAAUGGAUGAAUGGAUGGGUAGGUGGGUGGAUGCAUAGGCUCUUGCGGUCGCACUAGUGUGGAAUUCUCGGGUGUCAAGG

The full ranking holds about 9,900 sequences; the median of “r (bound/input frequency ratio)” is about 0.7, and the highest 2% start at about 6.5. The list comes from a sample in which the highest values are over-represented; it also holds similar and randomly drawn sequences.

Sequence of TDP-43 (Q13148 whole entry): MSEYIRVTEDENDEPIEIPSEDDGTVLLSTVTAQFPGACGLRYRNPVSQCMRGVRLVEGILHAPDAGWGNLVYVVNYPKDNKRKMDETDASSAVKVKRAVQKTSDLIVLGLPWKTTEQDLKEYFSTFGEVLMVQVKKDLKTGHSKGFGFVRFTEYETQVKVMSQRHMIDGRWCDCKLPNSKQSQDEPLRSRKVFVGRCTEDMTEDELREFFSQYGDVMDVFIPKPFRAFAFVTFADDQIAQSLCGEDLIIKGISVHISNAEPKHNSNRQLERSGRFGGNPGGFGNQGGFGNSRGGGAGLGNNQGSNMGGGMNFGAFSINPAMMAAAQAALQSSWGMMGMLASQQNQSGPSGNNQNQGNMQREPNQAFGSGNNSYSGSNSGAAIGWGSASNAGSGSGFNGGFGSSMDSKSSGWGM

This assay addresses TDP-43 (Homo sapiens, UniProt Q13148 1-414). As to the kind of experiment: RNA Bind-n-Seq with designed 260-mer pool; 25 mM Tris-HCl, 150 mM KCl, 3 mM MgCl2, BSA (printed 500 mg/mL), 20 units/mL SUPERase IN; pH not stated; 500 nM RNA pool, 1 h, 4 C; TDP-43 5, 50, 500 nM; high values mean tight binding. The note with it: protein: recombinant; tags: SBP (GST cleaved off with PreScission; pGEX-GST-SBP). The gist of the method: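 The incubation lasted 1 h at 4 °C and used 500 nM of an in vitro-transcribed 260-nt 3′ UTR oligo pool with recombinant SBP-tagged TDP-43 at 5, 50 or 500 nM immobilized on streptavidin beads. It took place in 25 mM Tris-HCl, 150 mM KCl, 3 mM MgCl2, BSA and SUPERase IN. Bound RNA was washed, eluted with biotin, converted to cDNA, PCR-amplified and sequenced to give R, each oligo's normalized abundance in the bound sample divided by that in input. Two independent protein batches provided the duplicates.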
Turning to B1, the binding signal is 5.55 R (bound/input frequency ratio). As to B2, the binding signal is 0.57 R (bound/input frequency ratio). The result for B3 reads 1.42 R (bound/input frequency ratio). For B4, the binding signal was 0.302 R (bound/input frequency ratio).

With B5, the binding signal was 0.159 R (bound/input frequency ratio). Next, B6: 5.07 R (bound/input frequency ratio); B7: 0.103 R (bound/input frequency ratio); B8: 0.043 R (bound/input frequency ratio).

As to B9, the binding signal was 0.535 R (bound/input frequency ratio). The result for B10 reads 1.53 R (bound/input frequency ratio).

In the case of B11, the binding signal was 3.93 R (bound/input frequency ratio).

In the case of B12, the binding signal was 2.48 R (bound/input frequency ratio). Next, B13: 9.18 R (bound/input frequency ratio).
